Measured values as given in PubChem BioAssay (NCATS).
Records with an inconclusive call do not appear. Activity calls are given as the source filed them. Calls come from the whole dose curve; as a rule, active = well fitted curve in the direction sought with a large enough effect; inconclusive = small, poorly fitted or top-dose-only effect, or another doubt; inactive = no such curve, though single readings can be large; an effect the other way counts as inactive or inconclusive.

How the values were obtained:
NIH3T3 = experiment: qHTS assay to identify novel small-molecules to repurpose for Merkel cell carcinoma treatment (AID 1296009); settings: MCC and control cell lines, CellTiter-Glo viability, 72 h; at 44.8 µM (top of the series) unless noted; note: nearly all actives have a fitted effect of over 60% in size
In short: (§1)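 Luminescence from CellTiter-Glo, read 10 min after addition at room temperature, reported viability following a 72 hr, 37 degree celsius treatment with NPC or MIPE compounds in titration; values normalized to plate controls.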

UISO = experiment: as above; settings: MCC and control cell lines, CellTiter-Glo viability, 72 h; series mostly up to 46 µM
In short: as §1

WaGa = experiment: as above; settings: MCC and control cell lines, CellTiter-Glo viability, 72 h; series mostly up to 46 µM
In short: as §1

C33A = experiment: Primary qHTS to identify gynecologic anti-cancer compounds using libraries of approved drugs and bioactive compounds (AID 1345084); settings: Gynecologic cancer cell panel viability, ATPlite luminescence, 48 h; series mostly up to 57.5 µM; note: nearly all actives have a fitted effect of over 55% in size
In short: (§2)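 Cytotoxicity screen measuring ATP content by luciferase luminescence. Each compound is applied at five concentrations for 48 h at 37 C with 5% CO2.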

CAOV3 = experiment: as above; settings: Gynecologic cancer cell panel viability, ATPlite luminescence, 48 h; series mostly up to 57.5 µM
In short: as §2

CASKI = experiment: as above; settings: Gynecologic cancer cell panel viability, ATPlite luminescence, 48 h; series mostly up to 57.5 µM
In short: as §2

Es-2 = experiment: as above; settings: Gynecologic cancer cell panel viability, ATPlite luminescence, 48 h; series mostly up to 57.5 µM
In short: as §2

HeLa = experiment: as above; settings: Gynecologic cancer cell panel viability, ATPlite luminescence, 48 h; series mostly up to 57.5 µM
In short: as §2

Hek293T = experiment: as above; settings: Gynecologic cancer cell panel viability, ATPlite luminescence, 48 h, control line for the selectivity index; series mostly up to 57.5 µM
In short: as §2

JEG-3 = experiment: as above; settings: Gynecologic cancer cell panel viability, ATPlite luminescence, 48 h; series mostly up to 57.5 µM
In short: as §2

OV90 = experiment: as above; settings: Gynecologic cancer cell panel viability, ATPlite luminescence, 48 h; series mostly up to 57.5 µM
In short: as §2

PA-1 = experiment: as above; settings: Gynecologic cancer cell panel viability, ATPlite luminescence, 48 h; series mostly up to 57.5 µM
In short: as §2

SKOV3 = experiment: as above; settings: Gynecologic cancer cell panel viability, ATPlite luminescence, 48 h; series mostly up to 57.5 µM
In short: as §2

Tov-21-G = experiment: as above; settings: Gynecologic cancer cell panel viability, ATPlite luminescence, 48 h; series mostly up to 57.5 µM
In short: as §2

Tov112D = experiment: as above; settings: Gynecologic cancer cell panel viability, ATPlite luminescence, 48 h; series mostly up to 57.5 µM
In short: as §2

[1] = Drug repurposing screens with cells derived from glioblastoma tumor samples (AID 1345199); settings: GBM patient neurospheres viability, ATP luminescence, 48 h; note: nearly all actives have a fitted effect of over 40% in size; note: potency is the fitted concentration of half-maximal effect
In short: (§3)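 Primary testing used CD133+ neurospheres from four GBM patients, seven concentrations, 48 h exposure and ATP-based viability; confirmation added three slower-growing patient lines.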

astro = experiment: as above; settings: viability, ATP luminescence, 48 h; series mostly up to 45.9 µM
In short: as §3

[2] = qHTS assay to identify inhibitors of the type 1 interferon - major histocompatibility complex class I in skeletal muscle: Counter screen cell viability and HiBit confirmation (AID 1347412); settings: iHSKM muscle cells + IFN-b, HiBiT or CellTiter-Glo, 24 h; Potency: HiBiT; Viability, at 45.9 µM (top of the series); note: nearly all actives have a fitted effect of over 60% in size
In short: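 Myoblasts (C25cl48, HLA-B HiBiT) seeded in medium without dexamethasone, IFN-b 4 ng/ml added except unstimulated columns; 1 hr later compounds pinned (12-pt 1:3, top 46 uM final). Incubated 24 hrs, lysed 10 min, luminescence measured.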

[3] = at 45.9 µM (top of the series), tumour line B
[4] = at 45.9 µM (top of the series), tumour line D
[5] = at 46 µM (top of the series), tumour line A
[6] = at 46.1 µM (top of the series), tumour line C
% is set by controls: 0 for no effect and ±100 for the full control effect.

CN1C(=O)CC(C)(c2ccccc2)C1=O (configuration not stated)
inactive: outcome (NIH3T3) | Potency (UISO) | Potency (WaGa) | Potency (C33A) | Potency (CAOV3) | Potency (CASKI) | Potency (Es-2) | Potency (HeLa) | Potency (Hek293T) | Potency (JEG-3) | Potency (OV90) | Potency (PA-1) | Potency (SKOV3) | Potency (Tov-21-G) | Potency (Tov112D) | activity, negative = cell killing [1, 3] -1.54% | activity, negative = cell killing [1, 4] 0.352% | activity, negative = cell killing [1, 5] -33.9% | activity, negative = cell killing [1, 6] -2.82% | Potency (astro)

CN1C(CSCC(F)(F)F)Nc2cc(Cl)c(S(N)(=O)=O)cc2S1(=O)=O (configuration not stated)
inactive: outcome (NIH3T3) | Potency (UISO) | Potency (WaGa) | Potency (C33A) | Potency (CAOV3) | Potency (CASKI) | Potency (Es-2) | Potency (HeLa) | Potency (Hek293T) | Potency (JEG-3) | Potency (OV90) | Potency (PA-1) | Potency (SKOV3) | Potency (Tov-21-G) | Potency (Tov112D) | activity, negative = cell killing [1, 3] -3.33% | activity, negative = cell killing [1, 6] -15.1% | Potency (astro)

CCN(CC)CC(=O)OCC(=O)[C@@]1(O)CC[C@H]2[C@@H]3CCC4=CC(=O)CC[C@]4(C)[C@H]3[C@@H](O)C[C@@]21C
inactive: outcome (NIH3T3) | Potency (UISO) | Potency (WaGa) | Potency (C33A) | Potency (CAOV3) | Potency (CASKI) | Potency (Es-2) | Potency (HeLa) | Potency (Hek293T) | Potency (JEG-3) | Potency (OV90) | Potency (PA-1) | Potency (SKOV3) | Potency (Tov-21-G) | Potency (Tov112D) | Potency [2]

CC(=O)Nc1ccc(S(=O)(=O)Nc2cc(C)on2)cc1
inactive: outcome (NIH3T3) | Potency (UISO) | Potency (WaGa) | Potency (C33A) | Potency (CAOV3) | Potency (CASKI) | Potency (Es-2) | Potency (HeLa) | Potency (Hek293T) | Potency (JEG-3) | Potency (OV90) | Potency (PA-1) | Potency (Tov-21-G) | Potency (Tov112D) | activity, negative = cell killing [1, 3] 4.82% | activity, negative = cell killing [1, 4] -21% | activity, negative = cell killing [1, 6] -0.236% | Potency (astro)

O=C(OCC(COC(=O)c1cccnc1)(COC(=O)c1cccnc1)COC(=O)c1cccnc1)c1cccnc1
active: Potency ([1]; tumour line A) 14.1 µM
inactive: outcome (NIH3T3) | Potency (UISO) | Potency (WaGa) | Potency (C33A) | Potency (CAOV3) | Potency (CASKI) | Potency (Es-2) | Potency (HeLa) | Potency (Hek293T) | Potency (JEG-3) | Potency (OV90) | Potency (PA-1) | Potency (SKOV3) | Potency (Tov-21-G) | Potency (Tov112D) | activity, negative = cell killing [1, 3] -3.98% | activity, negative = cell killing [1, 4] 3.04% | activity, negative = cell killing [1, 6] -10.2% | Potency (astro)

Cc1cc(=O)oc2cc(O[C@@H]3SC[C@@H](O)[C@H](O)[C@H]3O)ccc12
inactive: outcome (NIH3T3) | Potency (UISO) | Potency (WaGa) | Potency (C33A) | Potency (CAOV3) | Potency (CASKI) | Potency (Es-2) | Potency (HeLa) | Potency (Hek293T) | Potency (JEG-3) | Potency (OV90) | Potency (PA-1) | Potency (Tov-21-G) | Potency (Tov112D)

CCCCCC1Nc2cc(C(F)(F)F)c(S(N)(=O)=O)cc2S(=O)(=O)N1 (configuration not stated)
inactive: outcome (NIH3T3) | Potency (UISO) | Potency (WaGa) | Potency (C33A) | Potency (CAOV3) | Potency (CASKI) | Potency (Es-2) | Potency (HeLa) | Potency (Hek293T) | Potency (JEG-3) | Potency (OV90) | Potency (PA-1) | Potency (SKOV3) | Potency (Tov-21-G) | Potency (Tov112D) | activity, negative = cell killing [1, 3] -8.57% | activity, negative = cell killing [1, 4] -19.1% | activity, negative = cell killing [1, 6] -6.63% | Potency (astro)

Cn1c(=O)c2c(ncn2CC(=O)O)n(C)c1=O
inactive: outcome (NIH3T3) | Potency (UISO) | Potency (WaGa) | Potency (C33A) | Potency (CAOV3) | Potency (CASKI) | Potency (Es-2) | Potency (HeLa) | Potency (Hek293T) | Potency (JEG-3) | Potency (OV90) | Potency (PA-1) | Potency (Tov-21-G) | Potency (Tov112D)

COc1cc(/C=C/C(N)=O)cc(OC)c1OC
inactive: outcome (NIH3T3) | Potency (UISO) | Potency (WaGa) | Potency (C33A) | Potency (CAOV3) | Potency (CASKI) | Potency (Es-2) | Potency (HeLa) | Potency (Hek293T) | Potency (JEG-3) | Potency (OV90) | Potency (PA-1) | Potency (SKOV3) | Potency (Tov-21-G) | Potency (Tov112D)

O=P(O)(O)OCC(O)CO (configuration not stated)
inactive: outcome (NIH3T3) | Potency (UISO) | Potency (WaGa) | Potency (C33A) | Potency (CAOV3) | Potency (CASKI) | Potency (Es-2) | Potency (HeLa) | Potency (Hek293T) | Potency (JEG-3) | Potency (OV90) | Potency (PA-1) | Potency (SKOV3) | Potency (Tov-21-G) | Potency (Tov112D) | Potency (astro)

O=C(O)/C=C(\CC(=O)O)C(=O)O
active: Potency ([1]; tumour line A) 20 µM
inactive: outcome (NIH3T3) | Potency (UISO) | Potency (WaGa) | Potency (C33A) | Potency (CAOV3) | Potency (CASKI) | Potency (Es-2) | Potency (HeLa) | Potency (Hek293T) | Potency (JEG-3) | Potency (OV90) | Potency (PA-1) | Potency (SKOV3) | Potency (Tov-21-G) | Potency (Tov112D) | activity, negative = cell killing [1, 3] -11.5% | activity, negative = cell killing [1, 4] -18% | Potency (astro)

CCS(=O)(=O)c1ccc(OC)c(C(=O)OC)c1
inactive: outcome (NIH3T3) | Potency (UISO) | Potency (WaGa) | Potency (C33A) | Potency (CAOV3) | Potency (CASKI) | Potency (Es-2) | Potency (HeLa) | Potency (Hek293T) | Potency (JEG-3) | Potency (OV90) | Potency (PA-1) | Potency (SKOV3) | Potency (Tov-21-G) | Potency (Tov112D)

C[C@]12CCC(=O)C=C1CC[C@@H]1[C@@H]2[C@@H](O)C[C@@]2(C)[C@H]1CC[C@]2(O)C(=O)COC(=O)CCC(=O)O
inactive: outcome (NIH3T3) | Potency (UISO) | Potency (WaGa) | Potency (C33A) | Potency (CAOV3) | Potency (CASKI) | Potency (Es-2) | Potency (HeLa) | Potency (Hek293T) | Potency (JEG-3) | Potency (OV90) | Potency (PA-1) | Potency (SKOV3) | Potency (Tov-21-G) | Potency (Tov112D) | activity, negative = cell killing [1, 3] -2.56% | activity, negative = cell killing [1, 4] -26.6% | activity, negative = cell killing [1, 6] -2.87% | Potency (astro)

O=C(CO)[C@@H](O)[C@H](O)[C@@H](O)CO
inactive: outcome (NIH3T3) | Potency (UISO) | Potency (WaGa) | Potency (C33A) | Potency (CAOV3) | Potency (CASKI) | Potency (Es-2) | Potency (HeLa) | Potency (Hek293T) | Potency (JEG-3) | Potency (OV90) | Potency (PA-1) | Potency (Tov-21-G) | Potency (Tov112D) | activity, negative = cell killing [1, 3] 4.08% | activity, negative = cell killing [1, 4] -8.89% | activity, negative = cell killing [1, 5] -12.2% | activity, negative = cell killing [1, 6] 8.07% | Potency (astro)
